Experimental data as given in PMC7826789 (International Journal of Molecular Sciences, 2021).

Experiments:
Details in all cases: Compound Concentration (nM):1000
[1] = tested on: MET(Y1235D)
[2] = tested on: MET
[3] = tested on: T1, MINK
T1 construct: gene MINK1

[4] = tested on: T2, MKK7
T2 construct: gene MAP2K7

[5] = tested on: MKNK1
[6] = tested on: MKNK2
[7] = tested on: T3, MLCK
T3 construct: gene MYLK3

[8] = tested on: T4, MLK1
T4 construct: gene MAP3K9

[9] = tested on: T5, MLK2
T5 construct: gene MAP3K10

[10] = tested on: T6, MLK3
T6 construct: gene MAP3K11

[11] = tested on: T7, MRCKA
T7 construct: gene CDC42BPA

[12] = tested on: T8, MRCKB
T8 construct: gene CDC42BPB

[13] = tested on: MST1R
[14] = tested on: T9, MST1
T9 construct: gene STK4

[15] = tested on: T10, MST2
T10 construct: gene STK3

[16] = tested on: T11, MST3
T11 construct: gene STK24

[17] = tested on: MST4
[18] = tested on: MTOR
[19] = tested on: MUSK
[20] = tested on: MYLK2
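Note: KINOMEscan scanMAX binding as percent activity remaining versus control; lower means stronger binding.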

| SMILES | Percent Control [1] | Percent Control [2] | Percent Control [3] | Percent Control [4] | Percent Control [5] | Percent Control [6] | Percent Control [7] | Percent Control [8] | Percent Control [9] | Percent Control [10] | Percent Control [11] | Percent Control [12] | Percent Control [13] | Percent Control [14] | Percent Control [15] | Percent Control [16] | Percent Control [17] | Percent Control [18] | Percent Control [19] | Percent Control [20] |
| --- | --- | --- | --- | --- | --- | --- | --- | --- | --- | --- | --- | --- | --- | --- | --- | --- | --- | --- | --- | --- |
| NS(=O)(=O)c1ccc(N/N=C2\C(=O)Nc3ccc(-c4cnco4)cc32)cc1 [GW276655] | 100% | 94% | 3.8% | 93% | 93% | 71% | 19% | 73% | 64% | 96% | 100% | 98% | 92% | 100% | 40% | 77% | 53% | 100% | 100% | 73% |
| COc1cc(/C=N/Nc2ncnc3[nH]ncc23)ccc1O [GW578748X] | 83% | 100% | 39% | 100% | 78% | 38% | 90% | 66% | 51% | 43% | 100% | 100% | 100% | 100% | 86% | 93% | 20% | 96% | 100% | 81% |
| NS(=O)(=O)c1ccc(N/N=C2\C(=O)Nc3ccc(C(=O)NCc4ccncc4)cc32)cc1 [GW300657X] | 91% | 100% | 34% | 93% | 56% | 78% | 45% | 89% | 99% | 100% | 100% | 98% | 100% | 100% | 45% | 73% | 75% | 97% | 83% | 100% |
| COc1cccc(-c2c[nH]c3c(N/N=C/c4ccncc4)ncnc23)c1 [GW814408X] | 75% | 64% | 33% | 100% | 57% | 30% | 95% | 61% | 76% | 73% | 100% | 100% | 88% | 100% | 100% | 74% | 21% | 100% | 100% | 68% |
| Cl.O=C(Nc1ccc(Oc2ccc3[nH]c(NC(=O)c4ccco4)nc3c2)cc1)Nc1cc(C(F)(F)F)ccc1F [GW683134A] | 6.6% | 17% | 99% | 100% | 48% | 12% | 100% | 64% | 82% | 67% | 94% | 89% | 100% | 100% | 100% | 100% | 87% | 100% | 5.6% | 38% |
| COc1cc2ncnc(Nc3ccc4c(cnn4Cc4ccccc4)c3)c2cc1OC.Cl [GW282449A] | 100% | 100% | 87% | 100% | 100% | 76% | 100% | 100% | 100% | 100% | 100% | 100% | 100% | 100% | 100% | 100% | 94% | 100% | 100% | 100% |
| COc1ccccc1-c1cc(/C=C2\C(=O)Nc3ncc(Br)cc32)cc(Br)c1O [GW442130X] | 100% | 92% | 93% | 100% | 100% | 100% | 100% | 99% | 100% | 100% | 100% | 100% | 100% | 100% | 95% | 100% | 100% | 77% | 100% | 97% |
| Cl.c1ccc(Cc2nc3ccc(Nc4ncnc5ccccc45)cc3[nH]2)cc1 [GR269666A] | 91% | 100% | 92% | 100% | 86% | 100% | 100% | 100% | 100% | 91% | 100% | 100% | 100% | 100% | 100% | 100% | 100% | 100% | 100% | 100% |
| COc1ccc2c(-c3ccnc(Nc4cccc(OC(F)(F)F)c4)n3)cnn2n1 [GW810372X] | 100% | 100% | 93% | 100% | 73% | 100% | 100% | 100% | 74% | 100% | 100% | 99% | 100% | 100% | 100% | 98% | 60% | 100% | 100% | 100% |
| CC(C)COC(=O)c1ccc2c(c1)/C(=C/Nc1ccc(S(N)(=O)=O)cc1)C(=O)N2 [GW416981X] | 94% | 100% | 37% | 100% | 100% | 100% | 100% | 100% | 96% | 100% | 100% | 100% | 100% | 100% | 1.1% | 98% | 31% | 100% | 100% | 100% |
| COc1ccc2cc(-c3c(-c4ccncc4)nc(-c4ccc(S(C)(=O)=O)cc4C)n3C)ccc2c1 [SB-633825] | 100% | 80% | 43% | 89% | 66% | 73% | 90% | 63% | 79% | 82% | 93% | 88% | 85% | 66% | 60% | 100% | 82% | 100% | 99% | 100% |
| O=C1Nc2ccc(C(=O)c3ccco3)cc2C1=Cc1cc(Cl)c(O)c(Cl)c1 [GW406108X] | 100% | 67% | 13% | 78% | 72% | 89% | 100% | 97% | 100% | 95% | 100% | 100% | 100% | 93% | 0% | 86% | 79% | 100% | 100% | 100% |
| CN1CCN(C(=O)c2ccc(NC(=O)Nc3ccc(N(C)c4ccnc(Nc5ccc(CS(C)(=O)=O)cc5)n4)cc3)cc2)CC1.Cl [GW830263A] | 4.4% | 8.8% | 18% | 95% | 65% | 4.2% | 86% | 86% | 82% | 91% | 89% | 86% | 41% | 96% | 16% | 47% | 11% | 100% | 11% | 36% |
| C[C@@H](Oc1cc(-n2cnc3ccc(OC4CCN(C)CC4)cc32)sc1C(N)=O)c1ccccc1Cl [GSK579289A] | 98% | 58% | 75% | 78% | 71% | 60% | 72% | 39% | 86% | 100% | 100% | 88% | 100% | 77% | 24% | 84% | 59% | 95% | 85% | 48% |
| CN(C)CCNC(=O)Nc1ccc(N(C)c2ccnc(Nc3ccc(CS(C)(=O)=O)cc3)n2)cc1.Cl [GW830900A] | 57% | 21% | 59% | 100% | 100% | 53% | 100% | 97% | 99% | 100% | 95% | 96% | 100% | 100% | 100% | 91% | 66% | 97% | 78% | 100% |
| COc1cc(C=NNc2ncnc3c2cnn3-c2ccccc2)ccc1O [GW513184X] | 57% | 36% | 48% | 100% | 100% | 50% | 98% | 48% | 83% | 50% | 100% | 100% | 29% | 100% | 94% | 100% | 58% | 93% | 100% | 43% |
| COc1cc(N2CCN(C(C)C)CC2)ccc1Nc1nc(Nc2ccc(F)cc2C(=O)NC[C@@H](O)CO)c2cc[nH]c2n1 [GSK1392956A] | 100% | 100% | 80% | 100% | 61% | 97% | 96% | 100% | 100% | 100% | 100% | 100% | 100% | 100% | 92% | 90% | 94% | 100% | 100% | 100% |
| NS(=O)(=O)c1ccc(Nc2ncc(-c3ccccc3)o2)cc1 [GW572399X] | 100% | 100% | 40% | 100% | 39% | 53% | 100% | 100% | 100% | 100% | 100% | 100% | 100% | 100% | 100% | 100% | 65% | 88% | 100% | 100% |
| NS(=O)(=O)c1ccc(N/N=C2\C(=O)Nc3ccc(C(=O)NCCc4c[nH]cn4)cc32)cc1 [GW300660X] | 100% | 100% | 43% | 100% | 100% | 100% | 100% | 100% | 100% | 100% | 100% | 100% | 100% | 100% | 60% | 100% | 25% | 91% | 100% | 100% |
| CCc1ccc(Oc2nccc(-c3c(-c4ccc(F)cc4)ncn3C3CCNCC3)n2)cc1 [SB-242719] | 100% | 93% | 36% | 90% | 83% | 100% | 76% | 85% | 100% | 71% | 68% | 17% | 100% | 88% | 66% | 90% | 61% | 89% | 100% | 80% |
